In the library only some 11% were active in any assay of this set; here they are far more common.
Pf growth 48h = P. falciparum growth inhibition at 48 hours (one generation); P. falciparum luciferase growth in erythrocytes, 48 h; Potency, µM (top dose mostly 28.7 µM), inactives show at the highest dose activity change, negative = inhibition, most hits filed as inhibitors; 310,000 compounds, 5.9% hits; AID 504832; note: % is set by controls: 0 for no effect and ±100 for the full control effect
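Erythrocytes infected with P. falciparum carrying an integrated firefly luciferase reporter (2% hematocrit, 0.1% parasitemia final) were exposed to compounds in RPMI 1640 with 0.5% Albumax at 37 C, 5% CO2. Growth inhibition was scored as reduced luminescence.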
AMA1 RON2 block = AMA1-RON2 (P. falciparum) interaction inhibition; AlphaScreen AMA1-biotinylated RON2 peptide binding; 360,000 compounds, 0.2% hits; Potency, µM (titrated, usually from 58.2 µM), for inactives: top-dose activity change, negative = inhibition, usual class: inhibitors;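 note: 0% = vehicle wells and -100% = peptide control; nearly all actives have a fitted effect of over 45% in size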
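AMA1 (3D7) with his tag at 25 nM final met compounds first, then biotinylated RON2 peptide at 25 nM; detection used donor plus acceptor beads, 10 µg/mL apiece, read by AlphaScreen after 30 min at room temperature.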
Sm TGR inh = S. mansoni TGR enzyme inhibition; Potency, µM (highest dose often 114 µM), inactives show at the top dose activity change, negative = inhibition, hits mostly inhibitors; purified TGR, DTNB reduction, TNB absorbance 405 nm; 360,000 compounds, 3% hits; Q962Y6; note: % is set by controls: 0 for no effect and ±100 for the full control effect; nearly all actives have a fitted effect of over 60% in size
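TGR 20 nM + NADPH 100 uM (dispensed conc.), cpd preinc 15 min RT; start with NADPH (500 uM addition) then DTNB (15 mM addition). Kinetic TNB absorbance, 405 nm filter. Four-parameter Hill fit across titration.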
NS1 function inh = inhibitors of influenza NS1 protein function; Potency, µM (titrated, usually from 46.1 µM), inactives show at the highest dose activity, positive = more growth; 270,000 compounds, 0.4% hits; AID 2326; calls by dose curve; note: actives are rising curves; nearly all actives have a fitted effect of over 50% in size
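A cell-based growth assay was used: compounds that relieve NS1-induced slow growth of budding yeast raise OD600. Assay medium was yeast nitrogen base with ammonium sulphate and -URA supplement, pH 6.0, with 2% galactose.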
Pf growth 96h = inhibits malaria parasite growth, 96 h; P. falciparum luciferase reporter growth, 96 h; Potency, µM (highest dose often 28.7 µM), inactives show top-dose activity change, negative = inhibition, actives largely listed as inhibitors; AID 504834; 320,000 compounds, 6.9% hits; note: % is set by controls: 0 for no effect and ±100 for the full control effect
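P. falciparum expressing integrated firefly luciferase, in erythrocytes at 2% hematocrit, 0.05% parasitemia, incubated with compounds 96 h at 37 C, 5% CO2. Growth inhibition read as loss of luminescence; two-generation exposure targets delayed-death apicoplast inhibitors.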
Starred values were filed as active, the others as inactive; ? = inconclusive; / = not tested or not shown; [ ] = dose if it differs, or a comment. Unless noted, calls come from the whole dose curve; as a rule, active = well fitted curve in the direction sought with a large enough effect; inconclusive = small, poorly fitted or top-dose-only effect, or another doubt; inactive = no such curve, though single readings can be large; an effect the other way counts as inactive or inconclusive. Potency is the fitted concentration of half-maximal effect.

SMILES	Pf growth 48h	AMA1 RON2 block	Sm TGR inh	NS1 function inh	Pf growth 96h
CC(=O)N1c2ccc(S(=O)(=O)N3CCC(C(=O)Nc4ccccn4)CC3)cc2CC1C (centres undefined)	?	0%	-23%	4%	5.9µM*
CCN(CC)c1ccc(S(=O)(=O)N2CCOCC2)cc1NC(=O)COC(=O)/C=C/c1ccc(C)o1	?	-24%	32µM*	/	-6%
CCCCCCC[n+]1ccc(-c2cc[n+](CCCCCCC)cc2)cc1	0.41µM*	1%	-26%	-9%	0.33µM*
COC(=O)c1ccc2c(=O)[nH]c(CN3c4ccccc4CC3C)nc2c1 (centres undefined)	?	41%	7.1µM*	?	3.3µM*
CCOC(=O)c1ccc(NC(=O)CSc2nnc(Cc3cccs3)n2C)cc1	?	7%	-3%	-34%	8.3µM*
CCn1ccc2cc(S(=O)(=O)N3CCCN(C(=O)NCC(=O)OC)CC3)ccc21	/	/	-6%	/	/
CCCS(=O)(=O)Nc1cc(-c2cn3cccc(C)c3n2)ccc1C	/	/	1%	/	/
COc1ccc(CNS(=O)(=O)c2cc(Br)cc3c2N(C(C)=O)C(C)C3)cc1 (centres undefined)	-8%	-4%	-2%	6%	4.1µM*
O=C(Cc1ccc(F)cc1)N1CCC(CC2CC(c3ccc(Cl)cc3)=NO2)(C(=O)NCC2CCCCC2)CC1 (centres undefined)	?	-4%	8%	23%	4.7µM*
CCOC(=O)C1=C(N)Oc2ccc3ccccc3c2C1c1ccc(O)cc1 (centres undefined)	-16%	-15%	2%	13%	?
COCCCNC(=O)c1csc([C@H]2C[C@H](O)[C@@H](CO)O2)n1	/	17%	/	/	/
COc1ccccc1CN(CC(=O)NCc1ccco1)C(=O)CNS(=O)(=O)c1ccc(C)cc1	?	-2%	28µM*	-8%	-21%
Clc1ccc(-n2nnnc2-c2cnc(-c3ccncc3)nc2-c2cccs2)cc1	4.7µM*	-20%	-1%	-5%	?
COC(=O)C1=C(c2cccc3c2S(=O)(=O)c2ccccc2-3)C[C@@H]2CC[C@H]1N2C(=O)N1CCc2cc(OC)c(OC)cc2C1	3.7µM*	-9%	-5%	/	?
Cc1ccc(C(=O)N/C(=C\c2cccs2)C(=O)NCCCN2CCOCC2)cc1	25%	-3%	-4%	1%	29%
COc1ccc(OCC#CCN2CC(C)OC(C)C2)cc1 (centres undefined)	-16%[5.75 µM]	11%	7.1µM*	/	?
O=[As](O)(O)c1ccc(N=Nc2ccc([As](=O)(O)O)cc2)cc1	/	/	/	0%	/
Cc1ccc(NC(=O)NCc2cccnc2)cc1	32%	0%	1%	6%	-6%
COc1ccc2cc1Oc1ccc(cc1)CC1c3c(cc4c(c3Oc3cc5c(cc3OC)CCN(C)C5C2)OCO4)CCN1C (centres undefined)	5.4µM*	/	/	/	5.4µM*
Cc1ccc2c(=O)cc(C(=O)Nc3nnc(CC(C)C)s3)oc2c1C	/	/	11%	/	/
CC(C)(C(=O)Nc1nccs1)c1ccccc1	-14%	0%	8%	16%	-15%
Cc1ccc(N2CCN(S(=O)(=O)c3ccc(Cl)c4ccccc34)CC2)c(C)c1	/	/	6%	/	/
CN(C)CCCn1c(-c2ccccc2)nc(=S)c2c1CCCC2	-2%	-3%	45µM*	-4%	9%
Cc1ccc(NC(=O)C2(C)CCN2C(=O)CCC2CCCC2)cc1C (centres undefined)	/	-13%	/	/	/
CCCCc1nc2ccccc2c(=O)n1-c1ccccc1O	?	-4%	7%	11%	?
O=C(CN1CCOCC1)Nc1ccc(S(=O)(=O)N2CCCCCC2)cc1	-22%	-8%	-27%	-5%	/
CCOC(=O)NCc1ccc2[nH]c(C)cc2c1	7%	-8%	?	26%	37%
O=C(C1CCCCN1S(=O)(=O)c1ccccc1)N1CCCCC1 (centres undefined)	?	3%	6%	9%	?
O=C(Cc1ccc(F)cc1)N1CCC(CC2CC(c3cccc(Br)c3)=NO2)(C(=O)NCC2CCCCC2)CC1 (centres undefined)	?	-2%	-5%	6%	1.2µM*

Source: PubChem BioAssay
